Experiment [1] in a line: Nuclear factor erythroid 2-related factor 2/antioxidant responsive element (Nrf2/ARE) small molecule agonists: qHTS cell viability counter screen in human keratinocytes (AID 1919968; active = well fitted curve in the direction sought with a large enough effect in the repeat runs; an effect the other way counts as inactive or inconclusive; note: nearly all actives have a fitted effect of over 55% in size; note: potency is the fitted concentration of half-maximal effect). A digest of the protocol: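 Viability counter-screen: KeratinoSens reporter cells, DMSO-delivered compounds, 23 h at 37 C, CellTiter-Fluor fluorescence.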
Background: In qHTS, concentration-response curves come from the screen itself.

Experiment [2] can be described thus: Nuclear factor erythroid 2-related factor 2/antioxidant responsive element (Nrf2/ARE) small molecule agonists: luciferase reporter gene qHTS assay in human keratinocytes (AID 1919969). Note: nearly all actives have a fitted effect of over 35% in size. Note: potency is the fitted concentration of half-maximal effect. Background: Reporter assays use an easily measured gene product as a stand-in for the process of interest.
In experiment [3] the target is Gonadotropin-releasing hormone receptor (Homo sapiens) (UniProt P30968). As to the kind of experiment: Human gonadotropin-releasing hormone receptor (GnRHR) small molecule agonists, calcium flux assay in GnRHR-HEK293 cells (AID 1920063). Note: nearly all actives have a fitted effect of over 35% in size. The essentials: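 Tox21-format agonist screen using human GnRHR-expressing HEK293 cells and a fluorescent calcium dye; kinetic 3-min fluorescence reading after compound addition, 15-point concentration series run in triplicate.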

Experiment [4] has as its target KiSS-1 receptor (Homo sapiens) (UniProt Q969F8). As to the kind of experiment: Human kisspeptin (KISS1R) small molecule agonists, calcium flux assay in KISS1R-HEK293 cells (AID 1920064; active = well fitted curve in the direction sought with a large enough effect in the repeat runs; an effect the other way counts as inactive or inconclusive). The essentials: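 Intracellular calcium mobilization in KISS1R-HEK293 cells was recorded by fluorescence (Ex/Em 480/540) for 3 min following compound addition to cells pre-loaded 1 h with calcium dye.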

Experiment [5] can be described thus: G protein-coupled receptor (GPCR) small molecule agonists, calcium flux assay: HEK293 wild type cell line counter screen (AID 1920065). A digest of the protocol:
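In this agonist-mode screen, ATP is the positive control and DMSO the vehicle. Cells grow 18 h before a 1 h dye incubation at 37 C; signal is taken at Ex/Em 480/540 over 3 min.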
A general note: A change in cytosolic calcium serves as a functional read-out for many receptors and channels.

The nature of experiment [6]: p53 small molecule agonists, cell-based qHTS assay with human liver microsomes (AID 1963577). Note: potency is the fitted concentration of half-maximal effect. A digest of the protocol: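 p53RE-bla reporter cells were pre-incubated 5 h at 37 C, then treated with compounds plus human liver microsomes (0.5 mg/mL final) and NADPH (0.5 mg/mL final) for 16 h at 37 C. Beta-lactamase activity was read by LiveBLAzer fluorescence after 2 h at room temperature.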

A short description of experiment [7]: p53 small molecule agonists, cell-based qHTS assay with rat liver microsomes (AID 1963578). Note: potency is the fitted concentration of half-maximal effect. A digest of the protocol: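 p53RE-bla cells were exposed to compounds together with rat liver microsomes (0.5 mg/mL final) and NADPH (0.5 mg/mL final) for 16 h at 37 C, then read by LiveBLAzer beta-lactamase fluorescence after 2 h at room temperature.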
Experiment [8] in a line: p53 small molecule agonists, cell-based qHTS assay with human liver microsomes: qHTS cell viability counter screen (AID 1963579). Note: nearly all actives have a fitted effect of over 45% in size. Note: potency is the fitted concentration of half-maximal effect. The essentials: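 p53RE-bla cells (4,000/well) were pre-incubated 5 h at 37 C, then given compounds in DMSO plus human liver microsomes (0.5 mg/mL final) and NADPH (0.5 mg/mL final) for 16 h at 37 C. Viability was read by CellTiter-Glo luminescence.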

The nature of experiment [9]: p53 small molecule agonists, cell-based qHTS assay with rat liver microsomes: qHTS cell viability counter screen (AID 1963580). Note: nearly all actives have a fitted effect of over 45% in size. Note: potency is the fitted concentration of half-maximal effect. The essentials: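 p53RE-bla HCT-116 cells were exposed 16 h at 37 C to compounds with rat liver microsomes (0.5 mg/mL) and NADPH (0.5 mg/mL). Viability was measured in the same wells as ATP content by CellTiter-Glo luminescence.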
Experiment [10] is described as follows: p53 small molecule agonists, cell-based qHTS assay: qHTS cell viability counter screen (AID 1963581). Note: nearly all actives have a fitted effect of over 45% in size. Note: potency is the fitted concentration of half-maximal effect. A digest of the protocol: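 Compounds are pinned onto HCT-116 p53RE-bla cells and left 16 h at 37 C. Following the reporter FRET read, ATP is quantified by CellTiter-Glo luminescence after 30 min at room temperature.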
Experiment [11] addresses 5-hydroxytryptamine receptor 2A (Homo sapiens) (UniProt P28223). As to the kind of experiment: 5-hydroxytryptamine receptor 2A (HTR2A) small molecule agonists, cell-based qHTS assay (AID 1963587). Note: nearly all actives have a fitted effect of over 30% in size. A digest of the protocol:
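CHO cells stably expressing human HTR2A, plated 18 h, loaded with calcium dye 1 h at 37 C. Agonist mode: compounds added and intracellular calcium fluorescence recorded kinetically for 2 min at 1 sec intervals.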

Experiment [12] has as its target Muscarinic acetylcholine receptor M1 (Homo sapiens) (UniProt P11229). As to the kind of experiment: Cholinergic receptor muscarinic 1 (CHRM1) small molecule antagonists, cell-based qHTS assay (AID 1963588). Note: nearly all actives have a fitted effect of over 40% in size. The essentials: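 CHRM1-CHO calcium-flux assay, antagonist mode. Cells were seeded 18 h, dye-loaded 1 h at 37 C and given compound for 5 min at RT, then acetylcholine was added at 50nM. FDSS fluorescence was read 3 min; 15 concentrations, three runs.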

For experiment [13], the target named is Beta-2 adrenergic receptor (Homo sapiens) (UniProt P07550). As to the kind of experiment: Adrenergic beta2 receptor (ADRB2) small molecule antagonists, cell-based qHTS assay (AID 1963592). Note: nearly all actives have a fitted effect of over 50% in size. Note: potency is the fitted concentration of half-maximal effect. A digest of the protocol: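 Cells (CHO, stable ADRB2 overexpression) incubated 18-20hr at 37C; compounds added from DMSO; agonist mix (1nM isoproterenol, 100uM IBMX, 25uM Ro-20-1724) added; 0.5hr RT; d2-cAMP and anti-cAMP-cryptate added; 1hr RT; 665/615 nm read.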

Experiment [14] shares this target. Put plainly: Adrenergic beta2 receptor (ADRB2) small molecule agonists, cell-based qHTS assay (AID 1963593).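 Note: CHO cells stably overexpressing human ADRB2.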 A digest of the protocol:
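CHO cells stably over-expressing ADRB2 were plated overnight at 37C, then dosed with compounds plus a stimulation mix containing 100uM IBMX and 25uM Ro-20-1724 for 0.5hr at room temperature. cAMP was measured by HTRF competition, 1hr.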

Experiment [15] addresses D(2) dopamine receptor (Homo sapiens) (UniProt P14416). Put plainly: Dopamine D2 receptor (DRD2) small molecule antagonists, cell-based qHTS assay (AID 1963595; active = well fitted inhibition curve with a large enough effect in the signal ratio in the repeat runs, with a control signal flat; the % refers to the signal ratio). A digest of the protocol:
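Cells were plated and grown for 24 h at 37 °C. Ro20-1724 (0.1 mM final) went in first, then compound for 10 min. NKH477 (200 nM) with quinpirole (12 nM) followed for 30 min at RT, then HTRF detection reagents for 1 h.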

Experiment [16] addresses Muscarinic acetylcholine receptor M1 (Homo sapiens) (UniProt P11229). As to the kind of experiment: Cholinergic receptor muscarinic 1 (CHRM1) small molecule agonists, cell-based qHTS assay (AID 1963589). Note: nearly all actives have a fitted effect of over 35% in size. The essentials:
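Stable CHRM1-CHO cells (human receptor) were incubated 18 h, dye-loaded for 1 h at 37 C and exposed to test compounds for agonist activity, with calcium-dependent fluorescence followed kinetically.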

Experiment [17] deals with D(2) dopamine receptor (Homo sapiens) (UniProt P14416). Put plainly: Dopamine D2 receptor (DRD2) small molecule agonists, cell-based qHTS assay (AID 1963594). Note: nearly all actives have a fitted effect of over 35% in size. A digest of the protocol: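 HEK293 cells stably expressing human DRD2, pre-treated with PDE inhibitor Ro20-1724 (0.1 mM final) and compound 10 min at room temperature, then stimulated with NKH477 (200nM […]) for 30 min. cAMP read by HTRF (665/620 nm).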

Experiment [18] is described as follows: cAMP Responsive Elements (CRE) small molecule antagonists, cell-based qHTS assay (AID 1963591; active = well fitted inhibition curve with a large enough effect in the signal ratio in the repeat runs, not every such curve was filed as active; the % refers to the signal ratio). The essentials:
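qHTS in CRE-bla HEK 293T cells: compound in DMSO, then 0.25 uM NKH477 (final), 3 h at 37 °C/5% CO2; beta-lactamase FRET read-out after 2 h substrate incubation.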

Experiment [19] is described as follows: p53 small molecule agonists, cell-based qHTS assay (AID 1963582; active = well fitted activation curve with a large enough effect in the signal ratio in the repeat runs, not every such curve was filed as active; the % refers to the signal ratio). A digest of the protocol:
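Agonist activity was scored from beta-lactamase FRET fluorescence in p53RE-bla cells treated 16 h at 37 C with compounds in DMSO, substrate incubation being 2 h at room temperature.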

Experiment [20] can be described thus: cAMP Responsive Elements (CRE) small molecule agonists, cell-based qHTS assay (AID 1963590). The essentials: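 FRET-based beta-lactamase readout (LiveBLAzer B/G, 2 h RT) quantified CRE activation in HEK 293T CRE-bla cells after 3 h treatment with DMSO-dissolved compounds.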

Structures are written as SMILES. Several values for one entry are separate records, joined by “and”; a condition that tells them apart may be missing. Equal entries are not always repeated. Inconclusive results are not listed. Some structures have more than one record in an assay (separate samples or runs), and their calls can disagree. Activity calls are given as the source filed them. Unless noted, calls come from the whole dose curve.

Chain of Muscarinic acetylcholine receptor M1 (Homo sapiens) (P11229 whole entry, looked up): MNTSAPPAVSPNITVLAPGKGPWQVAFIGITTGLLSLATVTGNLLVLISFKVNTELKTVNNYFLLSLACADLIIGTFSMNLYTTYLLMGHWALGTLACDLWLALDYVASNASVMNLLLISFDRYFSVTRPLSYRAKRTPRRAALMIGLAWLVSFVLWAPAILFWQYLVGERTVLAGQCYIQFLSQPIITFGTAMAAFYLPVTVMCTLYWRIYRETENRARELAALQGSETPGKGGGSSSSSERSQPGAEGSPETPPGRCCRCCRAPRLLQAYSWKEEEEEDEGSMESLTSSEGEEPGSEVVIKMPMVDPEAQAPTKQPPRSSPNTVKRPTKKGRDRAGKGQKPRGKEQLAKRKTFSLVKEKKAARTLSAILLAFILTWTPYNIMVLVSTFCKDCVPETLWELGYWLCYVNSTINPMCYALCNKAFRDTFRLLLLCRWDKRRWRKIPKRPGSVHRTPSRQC
Chain of KiSS-1 receptor (Homo sapiens) (Q969F8 whole entry, looked up): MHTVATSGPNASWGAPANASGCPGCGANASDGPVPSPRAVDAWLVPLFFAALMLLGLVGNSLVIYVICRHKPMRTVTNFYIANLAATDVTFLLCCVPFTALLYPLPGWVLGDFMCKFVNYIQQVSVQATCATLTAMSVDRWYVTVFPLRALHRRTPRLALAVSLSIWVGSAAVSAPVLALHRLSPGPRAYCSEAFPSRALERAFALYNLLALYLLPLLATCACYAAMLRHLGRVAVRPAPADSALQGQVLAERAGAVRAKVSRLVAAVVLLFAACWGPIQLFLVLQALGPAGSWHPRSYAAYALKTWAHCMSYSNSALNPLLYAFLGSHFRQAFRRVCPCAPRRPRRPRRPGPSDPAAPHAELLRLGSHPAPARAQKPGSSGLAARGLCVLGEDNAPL
Chain of D(2) dopamine receptor (Homo sapiens) (P14416 whole entry, looked up): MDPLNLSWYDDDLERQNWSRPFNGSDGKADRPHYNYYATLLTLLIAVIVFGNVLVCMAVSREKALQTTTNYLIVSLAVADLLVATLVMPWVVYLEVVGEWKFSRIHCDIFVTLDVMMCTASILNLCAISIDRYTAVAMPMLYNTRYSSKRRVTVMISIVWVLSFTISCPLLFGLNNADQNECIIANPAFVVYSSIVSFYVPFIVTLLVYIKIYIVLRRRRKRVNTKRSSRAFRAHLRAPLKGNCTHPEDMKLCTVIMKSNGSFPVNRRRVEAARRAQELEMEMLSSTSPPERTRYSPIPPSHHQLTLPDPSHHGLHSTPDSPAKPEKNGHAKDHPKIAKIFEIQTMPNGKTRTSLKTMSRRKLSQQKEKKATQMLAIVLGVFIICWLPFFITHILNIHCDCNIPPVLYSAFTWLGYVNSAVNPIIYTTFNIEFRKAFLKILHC
Chain of Beta-2 adrenergic receptor (Homo sapiens) (P07550 whole entry, looked up): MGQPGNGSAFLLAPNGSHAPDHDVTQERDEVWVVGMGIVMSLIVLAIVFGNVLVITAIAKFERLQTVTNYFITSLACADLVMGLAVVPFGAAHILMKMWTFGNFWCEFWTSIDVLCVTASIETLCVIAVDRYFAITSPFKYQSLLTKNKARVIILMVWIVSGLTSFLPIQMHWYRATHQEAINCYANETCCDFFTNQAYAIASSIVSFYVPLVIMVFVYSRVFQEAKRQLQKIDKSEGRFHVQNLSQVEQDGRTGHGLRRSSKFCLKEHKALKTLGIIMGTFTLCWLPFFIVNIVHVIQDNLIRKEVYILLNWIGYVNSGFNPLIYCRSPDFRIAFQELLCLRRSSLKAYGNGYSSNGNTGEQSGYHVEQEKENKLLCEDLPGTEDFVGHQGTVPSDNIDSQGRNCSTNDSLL
Chain of Gonadotropin-releasing hormone receptor (Homo sapiens) (P30968 whole entry, looked up): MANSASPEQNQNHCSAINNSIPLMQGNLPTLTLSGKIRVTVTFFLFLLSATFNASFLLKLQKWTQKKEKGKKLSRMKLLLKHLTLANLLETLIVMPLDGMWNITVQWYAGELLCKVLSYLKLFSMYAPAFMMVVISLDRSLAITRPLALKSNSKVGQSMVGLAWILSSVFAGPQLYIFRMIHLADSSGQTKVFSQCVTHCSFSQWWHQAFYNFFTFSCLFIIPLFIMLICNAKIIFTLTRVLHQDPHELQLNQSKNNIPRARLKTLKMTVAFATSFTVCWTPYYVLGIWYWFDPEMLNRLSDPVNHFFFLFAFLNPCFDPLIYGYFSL
Chain of 5-hydroxytryptamine receptor 2A (Homo sapiens) (P28223 whole entry, looked up): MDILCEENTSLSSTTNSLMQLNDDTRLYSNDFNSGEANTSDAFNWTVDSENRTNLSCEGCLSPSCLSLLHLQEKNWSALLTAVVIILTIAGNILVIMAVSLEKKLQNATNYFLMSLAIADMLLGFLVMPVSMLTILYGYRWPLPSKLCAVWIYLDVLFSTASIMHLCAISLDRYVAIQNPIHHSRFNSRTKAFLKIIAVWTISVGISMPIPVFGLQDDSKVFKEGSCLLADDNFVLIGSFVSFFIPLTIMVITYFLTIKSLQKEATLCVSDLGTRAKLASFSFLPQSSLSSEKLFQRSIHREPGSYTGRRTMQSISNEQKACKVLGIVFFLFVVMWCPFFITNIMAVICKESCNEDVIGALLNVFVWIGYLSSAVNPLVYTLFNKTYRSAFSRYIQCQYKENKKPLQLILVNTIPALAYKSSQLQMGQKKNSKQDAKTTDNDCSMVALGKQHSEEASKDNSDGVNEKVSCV

For `CCCCCC(=O)O[C@]1(C(C)=O)CC[C@H]2[C@@H]3CCC4=CC(=O)CC[C@]4(C)[C@H]3CC[C@@]21C`, the Potency in [1] is 30.4 µM (active); in [8], 20.3 µM (active) and inactive. The Potency entry in experiment [2], in experiment [3], in experiment [4], in experiment [5], in [6] and in experiment [7] was “inactive” throughout. In addition, the Potency result in [9], in experiment [10], in experiment [11], in experiment [12], in experiment [13] and in experiment [14] was “inactive” in each case. Also, the Potency entry in experiment [15] is “inactive”.

For `Oc1ccc(Cl)cc1Sc1cc(Cl)ccc1O`, the Potency in experiment [1] is 38.5 µM (active); in [2] it was 15.3 µM (active) and inactive; in experiment [8], 32.3 µM (active) and inactive; in [9], 45.7 µM (active) and inactive; in experiment [10] it was 18.2 µM (active) and 17.8 µM (active); in experiment [13] it was 68.5 µM (active) and inactive. The Potency entry in [3], in experiment [4], in [5], in experiment [6], in experiment [7] and in experiment [11] was “inactive” each time. The Potency entry in [12], in experiment [16], in experiment [14], in experiment [17] and in [15] was “inactive” each time.

Consider `O=C(c1ccc(O)cc1O)c1ccc(O)cc1O`, for which the Potency entry in [1], in [2], in experiment [3], in experiment [4], in experiment [5] and in experiment [6] was “inactive” throughout. The Potency entry in experiment [7], in [8], in experiment [9], in experiment [10], in experiment [11] and in experiment [16] was “inactive” in each case. Besides, the Potency entry in [18], in experiment [17] and in experiment [15] was “inactive” each time.

As to `CC(C)CCOCCC(C)C`, the Potency entry in experiment [1], in experiment [2], in experiment [3], in [4], in experiment [5] and in experiment [6] was “inactive” throughout. In addition, the Potency result in experiment [7], in experiment [8], in [9], in [19], in experiment [11] and in experiment [12] was “inactive” each time. The Potency entry in experiment [16], in experiment [20], in experiment [18], in experiment [13], in experiment [14] and in [17] was “inactive” in each case. Moreover, in [15], the Potency entry was “inactive”.

Take `CCCc1cc(C(N)=S)ccn1`: the Potency entry in [1], in experiment [2], in experiment [3], in [4], in experiment [5] and in [6] was “inactive” each time. For the same compound, the Potency result in [7], in experiment [8], in [9], in [19], in [11] and in [12] was “inactive” throughout. The Potency result in experiment [16], in experiment [20], in experiment [18], in experiment [13], in [14] and in experiment [17] was “inactive” in each case.

Consider `Nc1nc(N)c2nc(-c3ccccc3)c(N)nc2n1`, for which the Potency entry in [1], in experiment [2], in experiment [3], in experiment [4], in [5] and in experiment [8] was “inactive” throughout. Also, the Potency entry in experiment [9], in experiment [10], in experiment [13], in experiment [14], in experiment [17] and in experiment [15] was “inactive” each time. Further, the Potency in experiment [6] is 18.2 µM (active); in experiment [7], 29.2 µM (active) and 17.8 µM (active).

On to `CC1=C(CC(=O)O)c2cc(F)ccc2/C1=C\c1ccc(S(C)=O)cc1` (stereo unspecified), for which the Potency result in [1], in experiment [2], in experiment [3], in experiment [4], in experiment [5] and in experiment [6] was “inactive” each time. Further, the Potency entry in experiment [7], in experiment [8], in [9], in [10], in experiment [14] and in experiment [17] was “inactive” each time. For the same compound, the Potency result in experiment [15] is “inactive”.

Values taken from PubChem BioAssay (Tox21).
